Consider 40 molecules from PubChem BioAssay (NCATS).

Results filed as inconclusive are left out. A call without a number means that no potency is given here. Calls of active or inactive are those of the source. The call rests on the fitted dose curve; in most records, active means well fitted inhibition curve with a large enough effect; inconclusive means small, poorly fitted or top-dose-only effect; inactive means flat fitted curve, though single readings scatter.

Chain of Calcium and integrin-binding protein 1 (Homo sapiens) (Q99828 whole entry, looked up): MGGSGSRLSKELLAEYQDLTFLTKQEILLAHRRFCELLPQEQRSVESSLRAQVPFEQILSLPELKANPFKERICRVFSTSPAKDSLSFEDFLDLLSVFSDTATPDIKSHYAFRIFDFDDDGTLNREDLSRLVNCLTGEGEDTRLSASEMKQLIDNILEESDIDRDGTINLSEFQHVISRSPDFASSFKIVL

The assay has as its target Calcium and integrin-binding protein 1 (Homo sapiens) (UniProt Q99828). Put plainly: Primary qHTS for Identification of Calcium Integrin Binding Protein 1 (CIB1) Competitor (AID 1508620).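 Further: GST tagged CIB1 binding a fluorescein labelled alphaIIb integrin peptide tracer; top concentration of the series differs between compounds.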 The settings on record: CIB1-GST / FITC-alphaIIb peptide fluorescence polarization; series mostly up to 114 µM. The essentials: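 Fluorescence polarization competition: CIB1-GST (1 uM final) preincubated with compound 15 min at room temperature, then FITC-labeled alphaIIb peptide (100 nM final) added for another 15 min. Polarization read at Ex 480/Em 540.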
Background: In qHTS, concentration-response curves come from the screen itself.
For the molecule `CNc1oc(-c2ccc3c(c2)OCCO3)nc1C#N`, the Potency result was “inactive”.
To `COc1ccc(C2Nc3ccccc3C(=O)N2Cc2ccc(C)o2)cc1COc1c(C)cccc1C` (stereo not given) belongs “inactive”.
To `COc1cccc(Nc2ccc(N3CCN(C(C)=O)CC3)cc2)c1OC` belongs “inactive”; to `COc1cccc(-c2ccc3ncnc(NCc4cc(C)cs4)c3c2)c1`, “inactive”; to `Fc1ccccc1-c1nc(-c2ccc(-c3nn[nH]n3)cc2)no1`, “inactive”.
For the molecule `O=C1CCCC2=C1C1(CCCC1)N=C(Nc1nc3cc4ccccc4cc3o1)N2`, the Potency result is “inactive”.
With `O=C(Nc1ccc(F)c(C(F)(F)F)c1)Nc1nnc(-c2ccncc2)o1`, the Potency entry is “inactive”.
Next, `O=C(Cn1nc(-c2ccc(OC(F)(F)F)cc2)ccc1=O)NCCc1ccccc1`: “inactive”.
Next, `Oc1cc(Nc2cccnc2)cc2cccnc12`: “inactive”; `CNc1oc(-c2cccc(Cl)c2)nc1C#N`: “inactive”.
To `Cc1ccc2oc(NC3=NC4(CCCC4)C4=C(CCCC4=O)N3)nc2c1` belongs “inactive”; to `Cc1cc(C)nc(NC(=S)N2CCN(c3cccc(C#N)c3)CC2)c1`, “inactive”; to `Cc1ccnc(NC(=S)N2CCNCC2)c1`, “inactive”.
`Cc1noc(C)c1-c1ccc2ncnc(NCc3ccc(Br)cc3)c2c1`: the Potency result is “inactive”.
To `CCOc1ccc(CCNC(=O)c2cc3ccccc3n2Cc2cc(C)cc(C)n2)cc1OCC` belongs “inactive”; to `COc1ccccc1-c1ncc(C)c(NCc2ccc(-c3cccnc3)cc2)n1`, “inactive”; to `Cc1ccc(CNc2cccc(N3CCCCC3)c2)cc1`, “inactive”.
To `O=C1c2ccccc2C(=O)N1Cc1ccncc1` belongs “inactive”; to `COCC1CCCN(C(=O)CC(c2ccc3c(c2)OCO3)c2c(O)cc(OC)cc2OC)C1` (stereo not given), “inactive”; to `O=C1c2ccccc2C(=O)N1c1ccc2ccccc2n1`, “inactive”.
Next, `O=S(=O)(c1ccc2c(c1)OCCO2)N1CCN(S(=O)(=O)c2ccc(Br)cc2F)CC1`: “inactive”; `Cc1cc2c(s1)c1cnn(Cc3cc(C(F)(F)F)ccc3F)c(=O)c1n2C`: “inactive”.
For the molecule `CC(=O)Nc1sc2c(c1Br)CCNC2`, the Potency entry was “inactive”.
Next, `CC(C)(C)OC(=O)Cc1nnc(-c2cc3ccccc3[nH]2)s1`: “inactive”; `NC(=O)C[C@H](N)C(=O)Nc1ccc(Cl)cc1C(=O)c1ccc[nH]1`: “inactive”.
In the case of `Cn1nnnc1Sc1ncnc2scc(Br)c12`, the Potency entry was “inactive”.
With `O=C1CCCC2=C1C1(CCSC1)N=C(Nc1nc3ccccc3o1)N2` (stereo not given), the Potency entry was “inactive”.
Next, `Fc1cccc(-c2ccc(Nc3nc(-c4ccncc4)nc4ccccc34)cc2F)c1`: “inactive”; `N#Cc1c(-c2ccc(Br)cc2)no[n+]1[O-]`: “inactive”; `N#Cc1ccc(Nc2nn3c(=O)c4ccccc4nc3s2)cc1`: “inactive”.
As to `Cc1ccc(OCCn2c(CCNC(=O)c3ccc([N+](=O)[O-])cc3)nc3ccccc32)cc1`, the Potency result is “inactive”.
Take `N#Cc1cccc(NS(=O)(=O)c2ccc3c(c2)CCC(=O)N3)c1`: the Potency result was “inactive”.
To `O=C1CCCC2=C1C(c1[nH]ncc1Cl)N=C(Nc1ccn[nH]1)N2` (stereo not given) belongs “inactive”; to `O=C(O)c1cccc(-c2noc(-c3ccccc3C(F)(F)F)n2)c1`, “inactive”.
To `Cc1noc(C)c1-c1ccc2ncnc(NCC3CCN(C)CC3)c2c1` belongs “inactive”.
To `COc1cccc(C2c3c(ncn(-c4ccccc4C#N)c3=N)Oc3ccc4ccccc4c32)c1` (stereo not given) belongs “inactive”.
In the case of `Cc1nnc(-c2ccccc2C(C)C)nc1NCc1ccc(-c2cccnc2)cc1`, the Potency result was “inactive”.
For the molecule `Cc1ccc(-c2ccc(=O)n(CC(=O)NCCc3cnc[nH]3)n2)cc1`, the Potency result was “inactive”.
Consider `CC(C)(C)NS(=O)(=O)c1cccc(Nc2nn3c(=O)c4ccccc4nc3s2)c1`, for which the Potency entry was “inactive”.
Take `Cc1cccc(-c2ccc3ncnc(NCc4cccnc4)c3c2)c1`: the Potency result is “inactive”.
